This is an account of results in PubChem BioAssay (NCATS).

Records with an inconclusive call do not appear. Entries that show only a call come without a potency. Active and inactive are the calls of the source. The call rests on the fitted dose curve; in most records, active means well fitted inhibition curve with a large enough effect; inconclusive means small, poorly fitted or top-dose-only effect; inactive means flat fitted curve, though single readings scatter.
Potency means the concentration at half of the fitted maximal effect.

The subject of the experiment is astro (control astrocytes). As to the kind of experiment: Drug repurposing screens with cells derived from glioblastoma tumor samples (AID 1345199). Further: nearly all actives have a fitted effect of over 40% in size. The conditions noted are these: viability, ATP luminescence, 48 h; series mostly up to 45.9 µM. The procedure:
CD133+ cells were isolated from GBM patient biopsies and cultured as neurospheres. Neurospheres from four patients were used to screen the NCATS pharmaceutical collection (NPC) library of approved drugs and bioactive compounds. […] The neurospheres were incubated with drugs for 48 hours in 1536-well format, then assayed with an ATP content cell viability assay. […] These hits were cherry picked to confirm activity in the four original GBM lines screened plus three other slower growing GMB lines (unable to yield enough cells for a full primary screen). Variable activities of the confirmed primary hits in the different GBM patient lines were observed. The patient line 206 responded to the greatest number of compounds and line 923 responded to the least amount of active compounds.
For the compound `CCC1(c2ccccc2)C(=O)N(COC)C(=O)N(COC)C1=O`, the Potency entry was “inactive”.

With `C[C@]12CCC(=O)C=C1CC[C@@H]1[C@@H]2CC[C@]2(C)C(=O)CC[C@@H]12`, the Potency entry is “inactive”. The value for `COc1ccc2c(c1OC)C(=O)O[C@H]2[C@@H]1c2cc3c(cc2CCN1C)OCO3` was “inactive”. Turning to `O=C1OC(c2ccc(O)c(S(=O)(=O)O)c2)(c2ccc(O)c(S(=O)(=O)O)c2)c2c(Br)c(Br)c(Br)c(Br)c21`, the Potency result is “inactive”. For the compound `[N-]=[N+]=CC(=O)OC[C@H](N)C(=O)O`, the Potency entry was “inactive”. In the case of `Nc1ccccc1C(=O)O`, the Potency result was “inactive”.

For the compound `CCCCCCC(=O)CCCCCC/C=C/C[C@@H](O)[C@H](O)[C@@](N)(CO)C(=O)O`, the Potency result was “inactive”. Then `COc1cc(CC(C)N)cc(OC)c1OC` (stereo not given), with “inactive”. For the compound `Nc1nc(N)nc(NC2CC2)n1`, the Potency result was “inactive”. Consider `O=C(Nc1ccc(Br)cc1)c1cc(Br)cc(Br)c1O`, for which the Potency was 7.08 µM (active).

In the case of `C[N+]1(CCF)[C@@H]2CC[C@H]1CC(OC(=O)C(O)(c1ccccc1)c1ccccc1)C2` (stereo not given in full), the Potency result is “inactive”.

Regarding `CCOC(=O)CC(SP(=S)(OC)OC)C(=O)OCC` (stereo not given), the Potency entry is “inactive”. For `CCCC(C)(COC(N)=O)COC(N)=O`, the Potency result is “inactive”. For `O=C(CCCN1CCC2(CC1)C(=O)NCN2c1ccccc1)c1ccc(F)cc1`, the Potency result was “inactive”. For `COc1c2c(cc3c1OCO3)CCN(C)C2`, the Potency result was “inactive”.

In the case of `CN1C[C@H](C(=O)N[C@]2(C)O[C@@]3(O)[C@@H]4CCCN4C(=O)[C@H](Cc4ccccc4)N3C2=O)C=C2c3cccc4[nH]cc(c34)C[C@H]21`, the Potency result is “inactive”. `Oc1ccc(Cl)cc1`: the Potency result was “inactive”.

Consider `Nc1ccccc1`, for which the Potency result is “inactive”. For `Nc1ccc([As](=O)(O)O)cc1`, the Potency entry is “inactive”. For `c1ccc2c(c1)sc1ccccc12`, the Potency result is “inactive”.

With `Clc1ccc(C(c2ccc(Cl)cc2)C(Cl)(Cl)Cl)cc1`, the Potency entry is “inactive”.

For the compound `C=CCN1C[C@H](C)N([C@H](c2ccc(C(=O)N(CC)CC)cc2)c2cccc(OC)c2)C[C@H]1C`, the Potency entry was “inactive”. For the compound `CC1(C)C(C=C(Cl)Cl)C1C(=O)OC(C#N)c1cccc(Oc2ccccc2)c1` (stereo not given), the Potency result was “inactive”.

As to `CCCN(CCC)C(=O)Cc1c(-c2ccc(Cl)cc2)nc2ccc(Cl)cn12`, the Potency result was “inactive”.

Consider `CC(=O)OCC1=C(C(=O)O)N2C(=O)[C@@H](N)[C@H]2SC1`, for which the Potency entry is “inactive”. For the compound `COC(=O)C(c1ccccc1)C1CCCCN1` (stereo not given), the Potency entry is “inactive”. As to `CCCCCCCCCC(=O)O[C@H]1CC[C@H]2[C@@H]3CCC4=CC(=O)CC[C@@H]4[C@H]3CC[C@]12C`, the Potency result is “inactive”. As to `CC(Cc1ccccc1)NCCn1cnc2c1c(=O)n(C)c(=O)n2C` (stereo not given), the Potency result was “inactive”.

In the case of `O=C(N/N=C/c1ccc([N+](=O)[O-])o1)c1cc([N+](=O)[O-])cc([N+](=O)[O-])c1O`, the Potency entry was “inactive”. The value for `COP(=S)(OC)Oc1cc(Cl)c(Cl)cc1Cl` was “inactive”; that for `O=C(O)CCCc1ccc(N(CCCl)CCCl)cc1` was “inactive”.

With `CN[C@@H](C)Cc1ccccc1`, the Potency entry is “inactive”. For `CCN(CC)C(=O)[C@@H]1C=C2c3cccc4[nH]cc(c34)C[C@H]2N(C)C1`, the Potency entry was “inactive”.

As for `CN1CC[C@]23c4c5ccc(O)c4O[C@H]2[C@@H](O)C=C[C@H]3[C@H]1C5`, the Potency entry was “inactive”. Regarding `CN1CCC(O)(c2ccc(F)cc2)C(C(=O)c2ccc(F)cc2)C1` (stereo not given), the Potency entry is “inactive”. `O=C1CN=C(c2ccccc2)c2cc([N+](=O)[O-])ccc2N1`: the Potency result is “inactive”.

Turning to `CC(C)c1c(CN(C)C(C)Cc2ccccc2)n(C)n(-c2ccccc2)c1=O` (stereo not given), the Potency result was “inactive”. The value for `C[C@]12CCC(=O)C=C1CC[C@@H]1[C@H]3CC[C@](C)(O)[C@@]3(C)CC[C@@H]12` was “inactive”. Regarding `COC1CC(=C(c2cccs2)c2cccs2)C[N+](C)(C)C1` (stereo not given), the Potency entry was “inactive”. In the case of `Cc1nnc2n1-c1ccc(Cl)cc1C(c1ccccc1Cl)=NC2`, the Potency result is “inactive”.
